Results as given in PubChem BioAssay (NCI).
Compounds without any hit were thinned out: in the full panel of roughly 83,000, 20% have a hit.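 Note: values are percent growth. 100 is the growth of untreated cells, values between 100 and 0 indicate rising inhibition; between -100 and 0 indicates cell death.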 The source made the active and inactive calls. Rule for the calls: active = growth percent below 10; inactive = the rest.

What was measured:
Test in all cases: NCI-60 one-dose screen, 48 h (100 = growth as untreated, 0 = no growth, -100 = all killed)
Conditions in all cases: 10 µM unless noted
SR leukemia = test system: SR leukemia
RPMI-8226 leukemia = test system: RPMI-8226 leukemia
OVCAR-8 ovarian = test system: OVCAR-8 ovarian
OVCAR-5 ovarian = test system: OVCAR-5 ovarian
OVCAR-4 ovarian = test system: OVCAR-4 ovarian
SK-OV-3 ovarian = test system: SK-OV-3 ovarian
IGROV1 ovarian = test system: IGROV1 ovarian
OVCAR-3 ovarian = test system: OVCAR-3 ovarian
NCI/ADR-RES ovarian = test system: NCI/ADR-RES ovarian

Measured: growth

Cc1cnc(Nc2ccc(OCCN3CCCC3)cc2)nc1Nc1cccc(S(=O)(=O)NC(C)(C)C)c1
active: SR leukemia -11.4% | RPMI-8226 leukemia -33.8% | OVCAR-8 ovarian 3.89% | OVCAR-5 ovarian 7.41% | SK-OV-3 ovarian -86.8% | IGROV1 ovarian -11.8%
inactive: OVCAR-4 ovarian 26.3% | OVCAR-3 ovarian 28.2% | NCI/ADR-RES ovarian 30.5%

Cn1cnc2c(F)c(Nc3ccc(Br)cc3F)c(C(=O)NOCCO)cc21
inactive: SR leukemia 64.6% | RPMI-8226 leukemia 63.5% | OVCAR-8 ovarian 65.8% | OVCAR-4 ovarian 55.9% | SK-OV-3 ovarian 50.2% | IGROV1 ovarian 27.6% | OVCAR-3 ovarian 106% | NCI/ADR-RES ovarian 69.1%
active: OVCAR-5 ovarian 9.55%

N#Cc1c(-c2ccc(Cl)cc2)csc1NC(=O)Nc1cccc(C(F)(F)F)c1
inactive: SR leukemia 33% | OVCAR-8 ovarian 11.4% | OVCAR-5 ovarian 42.8% | OVCAR-4 ovarian 10.4% | IGROV1 ovarian 33.5% | NCI/ADR-RES ovarian 11.6%
active: RPMI-8226 leukemia 3.99% | SK-OV-3 ovarian 9.45% | OVCAR-3 ovarian -3.56%

COc1cc(Nc2c(C#N)cnc3cc(OCCCN4CCN(C)CC4)c(OC)cc23)c(Cl)cc1Cl
active: IGROV1 ovarian 6.33%
inactive: SR leukemia 31.5% | RPMI-8226 leukemia 59.3% | OVCAR-8 ovarian 42.9% | OVCAR-5 ovarian 22.8% | OVCAR-4 ovarian 56% | SK-OV-3 ovarian 44.3% | OVCAR-3 ovarian 77.9% | NCI/ADR-RES ovarian 78.6%

CCn1c(-c2nonc2N)nc2c(C#CC(C)(C)O)ncc(OC[C@H]3CCCNC3)c21
inactive: SR leukemia 29.3% | RPMI-8226 leukemia 91.7% | OVCAR-8 ovarian 70.6% | OVCAR-5 ovarian 108% | OVCAR-4 ovarian 68.5% | SK-OV-3 ovarian 15% | IGROV1 ovarian 23.9% | OVCAR-3 ovarian 41.3% | NCI/ADR-RES ovarian 95.6%

COC(=O)[C@]12CC[C@@H](C)[C@H](C)[C@@H]1C1=CC[C@@H]3[C@@]4(C)C(C#N)=CC(C)=C4CC[C@@]3(C)[C@]1(C)CC2
inactive: SR leukemia 68% | RPMI-8226 leukemia 76.7% | OVCAR-8 ovarian 103% | OVCAR-5 ovarian 91.9% | OVCAR-4 ovarian 88.3% | SK-OV-3 ovarian 99.3% | IGROV1 ovarian 106% | OVCAR-3 ovarian 88.9% | NCI/ADR-RES ovarian 89.2%

O=C1CSC(c2c(F)cccc2Cl)N1NC(=O)C(O)(c1ccccc1)c1ccccc1 (configuration not stated)
inactive: SR leukemia 95.5% | RPMI-8226 leukemia 94% | OVCAR-8 ovarian 98.3% | OVCAR-5 ovarian 103% | OVCAR-4 ovarian 97.4% | SK-OV-3 ovarian 101% | IGROV1 ovarian 72% | OVCAR-3 ovarian 100% | NCI/ADR-RES ovarian 95.4%

CCN1CCN(Cc2ccc(Cc3ncc(F)c(-c4cc(F)c5nc(C)n(C(C)C)c5c4)n3)nc2)CC1
active: SR leukemia -12.4%
inactive: RPMI-8226 leukemia 44.8% | OVCAR-8 ovarian 68.3% | OVCAR-5 ovarian 46.5% | OVCAR-4 ovarian 69.5% | SK-OV-3 ovarian 22.4% | IGROV1 ovarian 37.3% | OVCAR-3 ovarian 63.2% | NCI/ADR-RES ovarian 72.3%

CC1(COc2ccc3c(c2)ncn3-c2ccc3cccc(N4CCC(N)CC4)c3n2)COC1
inactive: OVCAR-5 ovarian 10.3% | OVCAR-4 ovarian 29.2% | SK-OV-3 ovarian 54.2% | IGROV1 ovarian 22.7% | OVCAR-3 ovarian 37.2% | NCI/ADR-RES ovarian 51.5%
active: SR leukemia -6.81% | RPMI-8226 leukemia 0.988% | OVCAR-8 ovarian 3.53%

Cc1cc(-c2cc(O)ccc2Cl)cc2nnc(Nc3ccc(OCCN4CCCC4)cc3)nc12
active: SR leukemia -35% | RPMI-8226 leukemia -43.9% | OVCAR-8 ovarian -63.6% | OVCAR-5 ovarian -83.5% | OVCAR-4 ovarian -81.9% | SK-OV-3 ovarian -77.7% | IGROV1 ovarian -60.2% | OVCAR-3 ovarian -79.7% | NCI/ADR-RES ovarian -69.3%

C1=C\COCc2cc(ccc2OCCN2CCCC2)Nc2nccc(n2)-c2cccc(c2)COC/1
active: SR leukemia -8.75% | RPMI-8226 leukemia -32% | OVCAR-8 ovarian 6.66% | OVCAR-5 ovarian -6.58% | OVCAR-4 ovarian -4.87% | SK-OV-3 ovarian -27.6% | IGROV1 ovarian -18.7% | OVCAR-3 ovarian 2.03% | NCI/ADR-RES ovarian 0.945%

O=C(NOCCO)c1cc(CN2OCCCC2=O)c(F)c(F)c1Nc1ccc(I)cc1F
inactive: SR leukemia 65.6% | RPMI-8226 leukemia 78.8% | OVCAR-8 ovarian 52.1% | OVCAR-5 ovarian 20.2% | OVCAR-4 ovarian 64.5% | SK-OV-3 ovarian 52.3% | IGROV1 ovarian 21.2% | OVCAR-3 ovarian 103% | NCI/ADR-RES ovarian 58.1%

C=CC(=O)N1CCC[C@H](n2c(=O)n(-c3ccc(Oc4ccccc4)cc3)c3c(N)ncnc32)C1
active: SK-OV-3 ovarian 3%
inactive: SR leukemia 74% | RPMI-8226 leukemia 76.4% | OVCAR-8 ovarian 65.8% | OVCAR-5 ovarian 86.6% | OVCAR-4 ovarian 85.3% | IGROV1 ovarian 30.7% | OVCAR-3 ovarian 76.4% | NCI/ADR-RES ovarian 74.9%

Cc1[nH]c(/C=C2\C(=O)Nc3ccc(F)cc32)c(C)c1C(=O)NC[C@H](O)CN1CCOCC1
inactive: RPMI-8226 leukemia 49.4% | OVCAR-8 ovarian 42.6% | OVCAR-5 ovarian 15.1% | OVCAR-4 ovarian 50.6% | IGROV1 ovarian 19.6% | OVCAR-3 ovarian 70.3% | NCI/ADR-RES ovarian 64.7%
active: SR leukemia -2.38% | SK-OV-3 ovarian 3.3%

O=c1sn(-c2cccc3ccccc23)c(=O)n1Cc1ccccc1
inactive: SR leukemia 38.7% | RPMI-8226 leukemia 76.8% | OVCAR-8 ovarian 94.4% | OVCAR-5 ovarian 112% | OVCAR-4 ovarian 107% | SK-OV-3 ovarian 83% | IGROV1 ovarian 98.2% | OVCAR-3 ovarian 99.4% | NCI/ADR-RES ovarian 107%

CC1=CC2c3oc(-c4ccccc4)c(C(=O)c4ccccc4)c3CNC2C=C1 (configuration not stated)
inactive: SR leukemia 89.6% | RPMI-8226 leukemia 105% | OVCAR-8 ovarian 83.6% | OVCAR-5 ovarian 88.8% | OVCAR-4 ovarian 117% | SK-OV-3 ovarian 83.3% | IGROV1 ovarian 102% | OVCAR-3 ovarian 106% | NCI/ADR-RES ovarian 94.6%

COc1ccc(/C(C)=C(\c2ccc(Cl)cc2)c2ccc(OCCN3CCCCCC3)cc2)cc1
active: SR leukemia 1.94%
inactive: RPMI-8226 leukemia 51.2% | OVCAR-8 ovarian 69.1% | OVCAR-5 ovarian 74.3% | OVCAR-4 ovarian 56.4% | SK-OV-3 ovarian 55.7% | IGROV1 ovarian 67.1% | OVCAR-3 ovarian 58.2% | NCI/ADR-RES ovarian 82.8%

CC/C(=C(\c1ccc(OCCN2CCCCCCC2)cc1)c1ccc(OC(=O)C2CCCCC2)cc1)c1ccc(Cl)cc1
inactive: SR leukemia 78.5% | RPMI-8226 leukemia 107% | OVCAR-8 ovarian 100% | OVCAR-5 ovarian 89.9% | OVCAR-4 ovarian 108% | SK-OV-3 ovarian 111% | IGROV1 ovarian 103% | OVCAR-3 ovarian 99.1% | NCI/ADR-RES ovarian 105%

COc1ccc(Br)cc1NC(=O)Nc1cccc2c1ccn2Cc1ccnc(N)c1
inactive: RPMI-8226 leukemia 15.2% | OVCAR-8 ovarian 21.2% | OVCAR-5 ovarian 47.8% | OVCAR-4 ovarian 38.8% | SK-OV-3 ovarian 26.7% | IGROV1 ovarian 36.3% | OVCAR-3 ovarian 67.4% | NCI/ADR-RES ovarian 31.1%
active: SR leukemia 7.97%

COc1cc(N2CCC(N3CCN(C)CC3)CC2)ccc1Nc1ncnc(Nc2ccccc2S(=O)(=O)C(C)C)n1
inactive: SR leukemia 12.7% | RPMI-8226 leukemia 101% | OVCAR-8 ovarian 99.3% | OVCAR-5 ovarian 98.3% | OVCAR-4 ovarian 113% | SK-OV-3 ovarian 87.4% | IGROV1 ovarian 103% | OVCAR-3 ovarian 105% | NCI/ADR-RES ovarian 109%

Cn1ncc(Cl)c1-c1cc(C(=O)N[C@H](CN)Cc2cccc(F)c2)sc1Cl
inactive: OVCAR-8 ovarian 15.5% | OVCAR-5 ovarian 35.3% | OVCAR-4 ovarian 35.6% | OVCAR-3 ovarian 31% | NCI/ADR-RES ovarian 28.6%
active: SR leukemia -29.6% | RPMI-8226 leukemia -10.3% | SK-OV-3 ovarian -12.8% | IGROV1 ovarian -21.5%

Cn1ccnc1C(=O)/C=C/c1ccc(CC(=O)Nc2ccc(Br)cc2)cc1
active: SR leukemia 3.22% | RPMI-8226 leukemia 8.13% | OVCAR-8 ovarian 3.98%
inactive: OVCAR-5 ovarian 21.8% | OVCAR-4 ovarian 43.2% | SK-OV-3 ovarian 54.6% | IGROV1 ovarian 11.3% | OVCAR-3 ovarian 11.1% | NCI/ADR-RES ovarian 16.3%

O=c1[nH]ccc2c(S(=O)(=O)N3CCCNCC3)cccc12
active: SK-OV-3 ovarian -0.289%
inactive: SR leukemia 83.3% | RPMI-8226 leukemia 106% | OVCAR-8 ovarian 90.4% | OVCAR-5 ovarian 62.9% | OVCAR-4 ovarian 89.5% | IGROV1 ovarian 31.2% | OVCAR-3 ovarian 60.7% | NCI/ADR-RES ovarian 75.4%

COc1cccc(NC(=O)Nc2ccc(Nc3ncnc4sc5c(c34)CCN(C(=O)CCl)C5)cc2)c1
inactive: SR leukemia 77.8% | RPMI-8226 leukemia 93.3% | OVCAR-8 ovarian 84.4% | OVCAR-5 ovarian 103% | OVCAR-4 ovarian 126% | SK-OV-3 ovarian 93.8% | IGROV1 ovarian 82.6% | OVCAR-3 ovarian 104% | NCI/ADR-RES ovarian 102%

CC(=O)OC(C(=O)c1ccccc1)c1ccccc1 (configuration not stated)
inactive: SR leukemia 106% | RPMI-8226 leukemia 105% | OVCAR-8 ovarian 98% | OVCAR-5 ovarian 102% | OVCAR-4 ovarian 97.8% | SK-OV-3 ovarian 94.1% | IGROV1 ovarian 105% | OVCAR-3 ovarian 121% | NCI/ADR-RES ovarian 107%

S=C(NCc1ccc2c(c1)OCO2)N1CCN(c2ncnc3c2oc2ccccc23)CC1
inactive: SR leukemia 14.8% | RPMI-8226 leukemia 21.3% | OVCAR-8 ovarian 24.8% | OVCAR-5 ovarian 62.1% | OVCAR-4 ovarian 14.1% | SK-OV-3 ovarian 35.6% | IGROV1 ovarian 33.4% | OVCAR-3 ovarian 30.9% | NCI/ADR-RES ovarian 28.3%

COc1cc2c(cc1OCCCCN1CCN(CC(=O)Nc3ccc(Cl)cc3C(=O)c3ccccc3Cl)CC1)N=CC1CCCN1C2=O (configuration not stated)
active: SR leukemia -66.7% | RPMI-8226 leukemia -74% | OVCAR-8 ovarian -65.5% | OVCAR-5 ovarian -51.7% | OVCAR-4 ovarian -91.4% | SK-OV-3 ovarian -76% | IGROV1 ovarian -88.2% | OVCAR-3 ovarian -94.6% | NCI/ADR-RES ovarian 2.24%

C[C@@H](N)c1ccc(C(=O)Nc2ccnc3[nH]ccc23)cc1
active: SR leukemia 9.45% | SK-OV-3 ovarian -45.2%
inactive: RPMI-8226 leukemia 64.7% | OVCAR-8 ovarian 36.2% | OVCAR-5 ovarian 42.9% | OVCAR-4 ovarian 69.9% | IGROV1 ovarian 27.9% | OVCAR-3 ovarian 57.9% | NCI/ADR-RES ovarian 84%
